# Source: PubChem
# A selection: hits, their analogues and other compounds. The true share with any hit is near 19%.
# TGFb inhibitor: inhibitors of TGF-b signaling | HepG2 CAGA-GFP TGF-b/SMAD3 reporter, GFP fluorescence, 18 h; TGF-beta stimulated, 500 pg/mL final | Potency, µM (series often up to 46.1 µM), inactives show at the top dose activity, negative = inhibition, actives largely listed as inhibitors | 410,000 tested, 1.2% active; note: potency is the fitted concentration of half-maximal effect; % is set by controls: 0 for no effect and ±100 for the full control effect; nearly all actives have a fitted effect of over 65% in size
#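 HEPG2 CAGA-GFP, 1000 cells/well; 2 h settle, 37 C; cpd via pin tool; TGF-b 500 pg/mL final; 18 h, 37 C; GFP imaging ex488/em500-530; %Activity normalised to -TGF-b and +DMSO controls; CRC fit, curve class.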
# TDP1 cell CPT: DT40-hTDP1 cell growth loss with CPT; chicken DT40 Tdp1-/-;hTDP1 cells + 20 nM CPT, ATP luminescence, 48 h; Potency, µM (top dose mostly 46.2 µM), inactives show at the top dose activity change, negative = growth inhibition, actives largely listed as inhibitors; 420,000 tested, 12% active; note: potency is the fitted concentration of half-maximal effect; % is set by controls: 0 for no effect and ±100 for the full control effect; nearly all actives have a fitted effect of over 55% in size
#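 Chicken DT40 Tdp1-/- cells complemented with human TDP1, 400 cells/well, exposed to compounds plus 20 nM camptothecin for at least 48 h at 37 C; viability read as ATP content by CellTiter-Glo luminescence.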
# IL1B secr inh: blocks inflammasome-driven IL-1 beta release; 360,000 tested, 4.7% active; THP-1 LPS/ATP IL-1B secretion, AlphaLISA, 16 h; stronger effect = lower value; activity change, % at 57.5 µM; in the data active = activity change below about -50%; inconclusive = mostly about -30% to -49%; note: % is set by controls: 0 for no effect and ±100 for the full control effect
#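 THP-1 cells pretreated 1 hr with compounds (up to 57.5 uM final), then stimulated with LPS (250 ng/mL final) plus ATP (1.25 mM final); secreted IL-1B measured by AlphaLISA after 16 hr, decreased signal indicating inhibition.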
# DT40 TDP1 no CPT: qHTS for Inhibitors of human tyrosyl-DNA phosphodiesterase 1 (TDP1): qHTS in cells in absence of CPT | Potency, µM (series often up to 46.2 µM), inactives show top-dose activity change, negative = growth inhibition, actives largely listed as inhibitors | DT40 Tdp1-/- hTDP1 cells, no CPT, ATP luminescence, 48 h | 420,000 tested, 15% active | AID 686978, 2013; note: potency is the fitted concentration of half-maximal effect; % is set by controls: 0 for no effect and ±100 for the full control effect; nearly all actives have a fitted effect of over 55% in size
#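 Chicken DT40 Tdp1-/- cells complemented with human TDP1, screened without camptothecin (DMSO vehicle only), 400 cells/well. Compounds pin-transferred, cells incubated at 37 °C for at least 48 hr. Growth read as ATP-dependent luminescence (CellTiter-Glo, 30 min at RT).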
# HepG2 viability: kills HepG2 cells in TGF-b inhibitor counter-screen | HepG2 CAGA-GFP viability, ATP luminescence, 18 h | Potency, µM (doses to about 46.1 µM), without a hit: at the highest dose activity change, negative = cytotoxicity, most hits filed as cytotoxic | 410,000 tested, 0.76% active | AID 588856; note: potency is the fitted concentration of half-maximal effect
#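 HepG2 CAGA-GFP cells (1000/well, DMEM with 1% FBS) received compound, then TGF-beta at 500 pg/mL final, and were incubated 18 hours at 37 degrees C. Viability was read by CellTiter-Glo luminescence. Media-only wells were set as complete cell-killing and DMSO as no toxicity.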
# TDP1 inh: TDP1 (human) enzyme inhibition. 350,000 tested, 0.28% active. Potency, µM (titrated, usually from 130 µM), for inactives: at the highest dose activity change, negative = inhibition, actives largely listed as inhibitors. recombinant TDP1, AlphaScreen DNA substrate cleavage; note: potency is the fitted concentration of half-maximal effect; % is set by controls: 0 for no effect and ±100 for the full control effect; nearly all actives have a fitted effect of over 40% in size
# Target sequence (Q9NUW8 whole entry, looked up): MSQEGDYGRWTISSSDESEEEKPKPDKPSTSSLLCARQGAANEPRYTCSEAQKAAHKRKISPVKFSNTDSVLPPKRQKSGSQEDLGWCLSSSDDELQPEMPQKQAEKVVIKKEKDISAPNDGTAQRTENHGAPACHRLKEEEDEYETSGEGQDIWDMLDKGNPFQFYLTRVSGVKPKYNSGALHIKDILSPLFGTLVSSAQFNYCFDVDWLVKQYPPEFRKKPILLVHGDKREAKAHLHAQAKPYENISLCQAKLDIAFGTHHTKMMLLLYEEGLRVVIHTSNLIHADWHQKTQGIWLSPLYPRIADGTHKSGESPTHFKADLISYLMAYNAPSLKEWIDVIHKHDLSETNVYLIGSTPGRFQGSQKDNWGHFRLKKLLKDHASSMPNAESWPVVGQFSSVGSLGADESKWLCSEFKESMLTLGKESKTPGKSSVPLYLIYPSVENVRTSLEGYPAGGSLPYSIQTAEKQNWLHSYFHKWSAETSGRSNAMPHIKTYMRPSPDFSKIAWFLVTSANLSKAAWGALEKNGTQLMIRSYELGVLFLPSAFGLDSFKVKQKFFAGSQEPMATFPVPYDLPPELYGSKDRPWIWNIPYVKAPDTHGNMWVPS
#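 Recombinant E. coli-expressed Tdp1 (1 nM) preincubated with compound 15 min at RT, then 5'-biotin/3'-phosphotyrosine-FITC DNA substrate (15 nM) added for 5 min. AlphaScreen beads (10 ug/ml) added, 10 min RT; tyrosine-FITC cleavage read as signal loss.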
# * marks the source's active call; other numbers are inactive results; i = inactive; ? = inconclusive; . = not tested or not shown; [ ] = another dose, or the depositor's remark. Unless noted, calls come from the whole dose curve; as a rule, active = well fitted curve in the direction sought with a large enough effect; inconclusive = small, poorly fitted or top-dose-only effect, or another doubt; inactive = no such curve, though single readings can be large; an effect the other way counts as inactive or inconclusive.
SMILES,TGFb inhibitor,TDP1 cell CPT,IL1B secr inh,DT40 TDP1 no CPT,HepG2 viability,TDP1 inh
CCC1CN(CCNC(=O)c2cccc(C(=O)OC)c2)Cc2cc(OC)ccc2O1 (centres undefined),.,4.0%[9.04 µM],.,-26.3%,.,.
O=C(CCC1CCN(C(=O)CC2=CCCCC2)CC1)NCc1ccc(F)cc1,-12.9%,?,1.5,?,-23.6%,.
C#CCCCO/N=C1/C[C@@H](O)[C@@H](O)[C@@H]2[C@@H]3C(=O)N([C@@H](C)c4ccccc4)C(=O)[C@H]3CC[C@H]12,.,.,.,.,.,6.9%[21 µM]
Nc1ccc(-c2nc3ccc(C(=O)O)cc3s2)cc1,13.3%,-29.8%,4.4,-26.4%,-3.4%,79.4µM*
CCCCN(CC)C(=O)CSc1nc2n[nH]c(C)c2c(=N)n1-c1cccc(Cl)c1,?,11.6µM*,.,10.3µM*,-40.8%,-0.9%
CCCC1OC23CCCCC2C(C#N)(C(=N)O3)C1(C#N)C#N (centres undefined),15.6%,7.31µM*,?,16.4µM*,0.0%,3.8%
N#CC1(c2ccccc2)CCC(NCCc2ccccc2)CC1 (centres undefined),-28.0%,?,?,18.4µM*,-42.7%,.
CC1CCN(CCCC(=O)c2ccc(F)cc2)CC1,.,-5.1%,.,-12.3%,.,6.2%
Cc1ccc(C(=O)c2oc3ccccc3c2N)cc1,23.9%,16.4µM*,-9.9,?,-2.0%,1.9%[56.1 µM]
COc1cc(C(=O)OCC(=O)Nc2cc(S(=O)(=O)N3CCOCC3)ccc2C)ccc1OCC(C)C,-0.4%,-10.8%,9.1,?,-3.9%,.
O=Cc1c(NCc2cccc(F)c2)c2ccccc2[nH]c1=O,2.0%,11.7%,0.1,-13.7%,4.0%,.
O=C(Nc1cccc(C(F)(F)F)c1)c1cc(S(=O)(=O)N2CCCCC2)ccc1N1CCOCC1,4.8%,23.1µM*,?,18.4µM*,-2.2%,-2.5%
O=C1C(=Cc2cn(-c3ccccc3)nc2-c2ccc(OCc3ccccc3)cc2)SC(=S)N1CCS(=O)(=O)O,4.0%,29.1µM*,33.5,?,3.5%,.
CCc1nnc(NC(=O)c2cc(S(=O)(=O)N3CCOCC3)ccc2N2CCCCC2)s1,-11.3%,0.8%,-70.4*,?,1.2%,7.7%
O=C(CSc1nc2c(oc3ccccc32)c(=O)n1Cc1ccco1)Nc1ccccc1,-11.8%,-14.0%,.,-18.9%,-3.6%,3.9%
CCc1ccc(NC(=O)Cn2c(=O)n(CCC(C)C)c(=O)c3cccnc32)cc1,1.9%,?,.,?,-1.8%,-5.9%
COc1ccccc1OCC(=O)NNC(=O)c1cnccn1,0.0%,?,24.3,?,-32.5%,3.8%
CN(C(=O)COc1ccc(S(=O)(=O)N2CCOCC2)cc1[N+](=O)[O-])C1CCS(=O)(=O)C1 (centres undefined),1.9%,3.2%,11.7,14.8%,2.8%,5.7%
CC(=O)Nc1c(Cl)cc2c(c1Cl)Cc1cc(C#N)ccc1-2,-3.6%,-29.7%,27.0,-26.0%,-3.9%,.
COc1cccc(-c2cc(-c3cccnc3)nc(N)c2C#N)c1,25.4%,2.0%,?,-8.6%,11.0%,6.0%
COC(=O)c1ccc(N/C=C/C(=O)c2ccccc2)cc1,-0.1%,-8.3%,25.0,-22.6%,-1.2%,.
CCOc1cc2[nH]c(=S)n(Cc3ccc(C(=O)NCCCN4CCOCC4)cc3)c(=O)c2cc1OCC,-1.4%,?,0.0,18.4µM*,-4.4%,2.0%
Cc1cccc(N2CCN(C(=O)/C=C/c3cccs3)CC2C)c1 (centres undefined),-11.5%,?,-11.4,14.6µM*,-23.3%,2.5%
O=C(C[C@H]1C[C@H](C(=O)N2CCOCC2)[C@@]2(CCC3CCCC3)c3[nH]c4cc(-c5ccco5)ccc4c3CCN2C1=O)NCc1cccc(C(F)(F)F)c1,?,16.4µM*,-52.8*,?,1.4%,1.3%[56.1 µM]
CCOC(=O)c1cnc(SCC(=O)Nc2cc(OC)cc(OC)c2)nc1N,0.4%,8.2µM*,35.9,8.2µM*,-1.0%,2.0%
SMILES,TGFb inhibitor,TDP1 cell CPT,IL1B secr inh,DT40 TDP1 no CPT,HepG2 viability,TDP1 inh
CC(=O)N1CCN(C(=O)c2cc(C)nc3ccccc23)CC1,3.1%,-13.3%,0.3,?,18.1%,5.5%
NC(=O)COc1ccc(/C=N\NC(=O)c2ccc(-c3ccccc3)cc2)cc1,20.6%,-3.8%,i,-0.2%,0.0%,.
Cc1cnc(-n2ncc(C(=O)NCCN3CCOCC3)c2-c2cccs2)nc1-c1ccc(F)cc1,.,8.6%,.,-28.8%,.,.
CC(/C=C1\SC(=S)N(NC(=O)c2cccc(O)c2)C1=O)=C\c1ccccc1,?,6.7%,-100.8*,-18.9%,-71.5%,10.8%
CCCCn1c(N)c(N(C)C(=O)c2ccc(-n3cccn3)cc2)c(=O)[nH]c1=O,0.0%,6.1%,6.9,3.9%,-2.9%,0.7%
COc1ccc(CCNC(=O)c2cc3n(n2)CCCN(Cc2ccc(C)cc2)C3=O)cc1OC,-23.8%,?,.,20.6µM*,-24.4%,1.2%
Cc1cccc(Nc2nc(N)nc(CN3CCN(C)CC3)n2)c1,-4.4%,7.1%,-0.4,7.0%,-0.8%,5.2%
COc1ccc(NC(=O)CSc2ncc3c(n2)-c2cc(Cl)ccc2N(Cc2ccccc2F)S3(=O)=O)cc1,10.7%,?,.,?,-13.7%,2.6%
CCCNC(=O)C1CCN(Cc2cc3ccccc3n2Cc2ccccc2)CC1,?,?,.,18.4µM*,-34.6%,5.4%
CCOc1ccccc1NC(=O)CSc1nc2c(oc3ccccc32)c(=O)n1Cc1ccco1,?,16.4µM*,.,20.6µM*,-11.0%,1.0%
CCn1c2ccccc2c2cc(/C=C3\C=Cc4ccccc43)ccc21,8.5%,-20.5%,.,?,-21.2%,.
Cc1nc(CC(=O)Nc2ccc(C)c(C)c2)cs1,-1.3%,7.6%,.,-14.6%,-0.3%,4.7%
CCOc1cc(/C=C(\C#N)c2[nH]nc(N)c2C#N)ccc1O,?,?,-64.8*,10.3µM*,-0.6%,7.0%
COc1cc(C2C(C#N)=C(N)N(N(C)C)C3=C2C(=O)CC(C)(C)C3)ccc1O (centres undefined),-2.0%,-9.1%,-10.3,-6.1%,-1.5%,.
Cc1cc(Cl)ccc1OCC(=O)N(Cc1sccc1C)C1CCS(=O)(=O)C1 (centres undefined),.,23.1µM*,.,18.4µM*,-1.2%,-2.5%
